Only some compounds are listed: those with a hit (about 5.1% of all), similar ones and a draw of the others.
CRFBP-R2 block: antagonists of CRF-binding protein/CRF-R2 receptor complex. 350,000 tested, 0.59% active. inhibition, % at 11.8 µM. HEK293 CRF-R2/CRF-BP, CRF-induced calcium fluorescence. AID 588475;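 active = inhibition of the ligand-induced calcium signal above about 50% at the single tested concentration, limit read from the data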
ANO1 block: inhibitors of mouse TMEM16A calcium-activated chloride channel; Q8BHY3; HEK293 TMEM16A/YFP iodide influx fluorescence, ionomycin; normalized B-score (activity score, 25-100; higher = stronger inhibition) at 10 µM; 310,000 tested, 1.2% active;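 active = ratio plate-corrected score three or more library SD toward inhibition, starting fluorescence score within five deviations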;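 note: score derived from kinetic fluorescence span divided by baseline fluorescence per well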
TMEM16A act: mouse TMEM16A channel activation, primary screen; Q8BHY3; HEK293 TMEM16A/YFP-H148Q/I152L, iodide quench fluorescence; stronger effect = lower value; B-score at 10 µM; 340,000 tested, 0.3% active; AID 623877;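 active = fluorescence-ratio B-score plate-corrected deviation score at least 3 library SD below zero, with starting fluorescence score within 5 deviations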;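 note: channel opened by trigger with iodide after compound preincubation; score built on the fluorescence ratio of max minus min over baseline; more negative score means more quench and so TMEM16A activation or potentiation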
NR3A LBD binder: NR3A (human) ligand-binding domain modulation; NR3A LBD differential scanning fluorimetry, Tm shift; 0% = protein alone, 100% = glycine-bound protein; Tm shift relative to glycine control, % at 25 µM; 340,000 tested, 2.5% active; AID 1259313;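 active = melting temperature shift of at least 10% of the positive control shift, at one fixed dose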
MPTP inh: blocks calcium-induced mitochondrial swelling. isolated mouse mitochondria, Ca2+ swelling absorbance, 30 min. inhibition, % at 10 µM. 360,000 tested, 1.4% active. AID 602449;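 active = inhibition of 50% or more, scaled per plate between neutral and stimulator controls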
CRFBP-R2 agonist: CRF-BP/CRF-R2 complex agonism | HEK293 CRF-R2/CRF-BP, calcium dye fluorescence (FLIPR); percent of saturating CRF peptide response | activation, % at 13.2 µM | 350,000 tested, 0.46% active;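 active = activation of at least 50%, plus an integration ratio under a set limit after plate pattern correction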
Rh123 counter: mitochondrial membrane potential, counter-screen. shares compounds with MPTP inh. isolated mitochondria, Rhodamine 123 fluorescence. inhibition, % at 10 µM. 5,000 tested, 78% active. AID 624504; in the data active = inhibition above about 22%
MPTP swell DR: dose response confirmation of mitochondrial permeability transition pore inhibitors. IC50, µM. isolated mitochondria swelling, absorbance. AID 651561. 780 tested, 58% active. shares compounds with MPTP inh; in the data active = IC50 below about 20 µM
MPTP cs DR: active in counter-screen for permeability transition pore inhibitors. IC50, µM. 780 tested, 49% active. isolated mitochondria counterscreen, fluorescence read-out. shares compounds with MPTP inh; in the data active = IC50 below about 80 µM
A number is an active result; - = inactive; . = no result given.

SMILES | CRFBP-R2 block | ANO1 block | TMEM16A act | NR3A LBD binder | MPTP inh | CRFBP-R2 agonist | Rh123 counter | others
COc1cc(C(=O)N(C)CC2CCN(CCc3cccc(C(F)(F)F)c3)CC2)ccc1C | - | - | - | - | 81 | - | - | MPTP swell DR=7.6;MPTP cs DR=25
CCOc1ccc(-c2nc3c(s2)CCc2onc(-c4ccc(OC)cc4)c2-3)cc1 | - | - | - | - | - | - | .
O=C1c2cccc(OCc3ccc(F)cc3)c2CCN1Cc1ccc(F)cc1 | - | 25 | - | - | 79.4 | - | 83.2
CCOC(=O)c1ccc2nc(Nc3nc4ccc(F)cc4s3)sc2c1 | - | - | - | 28 | 101 | - | - | MPTP swell DR=5;MPTP cs DR=<2.5
O=c1[nH]c(CN2CCCCC2)nc2c1C1(CCCCC1)Cc1ccccc1-2 | - | - | - | - | 77 | - | - | MPTP swell DR=-;MPTP cs DR=-
Cc1nc(-c2ccc(F)cc2)c(CC(=O)N(C)CC(=O)Nc2ccccc2Cl)s1 | - | - | - | - | - | - | .
COc1cccc(OCC(O)CN2CCC(Cc3ccccc3)CC2)c1 (stereo unspecified) | - | - | - | - | 56.2 | - | - | MPTP swell DR=19.3;MPTP cs DR=61.8
CC1CC(C)CN(Cc2nc(N)nc(Nc3ccc4ccccc4c3)n2)C1 (stereo unspecified) | - | - | - | - | 63 | - | - | MPTP swell DR=-;MPTP cs DR=-
Cc1cccc(C)c1NC(=O)Cn1cc(C=O)c2ccccc21 | - | - | - | - | - | - | .
Cc1ccc(S(=O)(=O)N(C)C[C@@H]2OCc3cnnn3CCCC(=O)N([C@@H](C)CO)C[C@@H]2C)cc1 | - | . | . | . | - | - | .
COc1cc(CNCc2c[nH]c3ccccc23)cc(OC)c1 | - | - | - | - | 60 | - | - | MPTP swell DR=6.3;MPTP cs DR=53
Cc1cc(C)cc(NC(=O)CSc2nc(N)c(NC(=O)c3ccc(Br)o3)c(=O)[nH]2)c1 | - | - | - | - | - | - | .
CCc1sc(C(=O)Nc2ccc3nc(C)sc3c2)cc1C | - | . | - | - | - | - | .
CCOc1ccccc1NC(=O)C(OC(=O)c1ccc(O)cc1)c1ccccc1 (stereo unspecified) | - | 25 | - | 26 | 89 | - | 86
CC1CCCCN1C(=O)COC(=O)C1CCN(S(=O)(=O)c2ccc3c(c2)OCCO3)CC1 (stereo unspecified) | - | - | - | - | - | - | .
S=C(NCc1ccccc1)NCc1ccc(CNC(=S)NCc2ccccc2)cc1 | - | - | - | 20 | 79 | - | 90
Cc1ccccc1Nc1nc(N)nc(COC(=O)CCNS(=O)(=O)c2ccccc2)n1 | - | - | - | - | - | - | .
CN1CCN(c2nc(-c3ccccc3)c3cc(Cl)ccc3n2)CC1 | - | - | - | - | 63 | - | - | MPTP swell DR=17;MPTP cs DR=77
CSc1nc(Oc2ccc3ccccc3c2)c2ccccc2n1 | - | - | - | - | 80 | - | - | MPTP swell DR=9.4;MPTP cs DR=-
NCC12CC3CC(C1)CC(c1ccc(Cl)cc1)(C3)C2 | - | - | - | - | 75 | - | - | MPTP swell DR=3.7;MPTP cs DR=42
CC(C)(C)CN1CCN(Cc2c[nH]c3ccccc23)CC1CCO (stereo unspecified) | - | - | - | - | - | - | .
Cn1cc(/C=C(\C#N)C(=O)Nc2ncc(Cc3cccc(Cl)c3)s2)c2ccccc21 | . | - | . | . | . | . | .
O=C(NCc1ccncc1)Nc1cccc([N+](=O)[O-])c1 | - | - | - | - | 91 | - | 73
C=CCC1(CC=C)CCCN1C(=O)c1cc(COc2ccc(C)nc2)on1 | - | - | - | - | 99 | - | 90
CCn1c(SCC(=O)N(C)c2c(N)n(Cc3ccccc3)c(=O)[nH]c2=O)nc2ccccc21 | - | - | - | - | - | - | .
CN=Cc1nc(-c2ccccc2)oc1O | - | - | - | - | - | - | .
Oc1ccccc1C=NNC(=S)NN=Cc1ccccc1O | - | . | - | 27 | 90 | - | 67
Cc1ccc(SCC(=O)Nc2ccc(N3CCOCC3)cc2)cc1C | - | . | - | - | - | - | .
C[C@]1(CC/C(=C/CO)CO)[C@H](C=O)CC[C@@]23COC(=O)C2=CCC[C@@H]31 | . | . | . | . | - | . | .

Source: PubChem BioAssay
